M18AAP inhibitor: blocks P. falciparum M18 aspartyl aminopeptidase. AID 1822. inhibition, % at 7.35 µM. recombinant PfM18AAP, H-Glu-NHMec fluorogenic cleavage. actives 1.2% (n = 290,000);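 active means inhibition above the campaign mean inhibition over all tested compounds plus 3 SD, cut at about 28% in these data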;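 further: 0% = plate median of test compound wells and 100% = 2 mM ZnCl2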
Mot1-301 SUMO: SUMOylation pathway inhibition by Mot1-301 growth rescue. S. cerevisiae Mot1-301 growth rescue, ATP luminescence, 38.5C; percent above DMSO median, 100 means doubled. growth rescue, % at 18.8 µM. actives 1% (n = 320,000). AID 2716;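 active means every valid replicate shows activation above 250% relative to neutral control wells; inactive means the rest, any valid replicate at or below 250%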;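 further: OY570 slx delta 5 strain wells were the positive control but not used for scaling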
HIF act: HIF pathway transcriptional activation; U2OS HRE-luciferase reporter, luminescence; normalized: DMSO 0%, desferrioxamine 100%; activation, % at 7.5 µM (by protocol); actives 0.32% (n = 300,000); AID 1910;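 active means mean activation of at least 10% of the iron chelator positive control signal, with at least half of replicates also reaching 10%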
ALR H2O2 inh: human ALR oxidase inhibition via reduced H2O2; P55789; purified ALR, DTT oxidation, H2O2 HRP-luminol luminescence; inhibition, % (test concentration not listed); actives 3.8% (n = 290,000);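 active means mean replicate inhibition above about 79%, with every replicate also reaching it, limit read from the data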
Target sequence (P55789 whole entry, looked up): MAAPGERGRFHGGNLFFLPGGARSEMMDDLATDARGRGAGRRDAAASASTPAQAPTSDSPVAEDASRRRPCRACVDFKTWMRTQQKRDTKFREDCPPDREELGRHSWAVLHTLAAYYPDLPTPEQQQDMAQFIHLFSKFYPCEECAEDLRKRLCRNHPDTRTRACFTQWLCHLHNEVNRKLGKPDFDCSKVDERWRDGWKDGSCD
An asterisk follows results filed as active; . = no result shown. Most compounds without a hit are left out; they make up all but 5.3% or so of the library.

SMILES	M18AAP inhibitor	Mot1-301 SUMO	HIF act	ALR H2O2 inh
CCNC(=S)NN(c1ccccc1)c1ccccc1	-15	-9	-38	98*
O=C(O)c1cccc2c1C(=O)c1ccc(-c3ccc(F)cc3OCc3ccccc3)cc1S2(=O)=O	.	7	.	98*
CCOc1cc(N2CCOCC2)c(OCC)cc1NC(=O)CSc1ncccc1C(=O)O	.	12	.	-8
O=C(CSc1ccc(-c2ccco2)nn1)Nc1ccc(F)cc1	-17	6	0	22
CCCCN(C)CCCNC(=O)CS(=O)Cc1nc(-c2ccc(OC)c(OC)c2)oc1C (centres undefined)	-12	2	0	100*
Cc1ccc(S(=O)(=O)NCC(=O)OCC(=O)c2ccc(Cl)s2)cc1	0	353*	0	.
CC[C@@]1(c2cccc(C)c2)C(=O)N(C(=O)OC)N1C(=O)OC	-8	9	-1	83*
COCC(C)NC(=O)c1cc(-c2ccc(O)cc2)on1 (centres undefined)	-8	-13	2	99*
Cc1cc(NC(=O)CN2CCN(S(=O)(=O)c3ccc(Cl)cc3)CC2)no1	-7	-10	0	-10
O=C1CSC(=S)N1/N=C/c1ccc(C(F)(F)F)cc1	31*	6	0	.
O=C(CCN1C(=O)C2C3C=CC(C3)C2C1=O)N1CCN(c2ccc(F)cc2)CC1 (centres undefined)	6	19	.	97*
CSc1ccc(-c2nc3cnccn3c2Nc2ccc3c(c2)OCO3)cc1	13	-2	0	100*
CCc1nn(CC(=O)N2CCCCCC2)c(=O)c2cc3ccccc3n12	-5	-1	0	-6
Cc1cc(C)n(CC(O)CN2c3ccccc3Sc3ccccc32)n1 (centres undefined)	2	28	0	99*
Cc1sc2nc3c(C(=O)N4CCN(c5ccccn5)CC4)cccn3c(=O)c2c1C	0	.	.	.
O=C(N/N=C(\c1ccccc1)c1ccccn1)c1cccc([N+](=O)[O-])c1	-1	-5	131*	7
CC(C)c1nnc(NC(=O)CCC(=O)NC2CCCCCC2)s1	-4	4	0	-1
CN1CCN(c2ccc(NC(=S)NC(=O)/C=C/c3ccco3)cc2)CC1	12	5	5	81*
O=C1/C(=C\c2ccco2)SC(=S)N1C1CCS(=O)(=O)C1 (centres undefined)	29*	94	0	-15
CCOc1cccc(-c2c(C(=O)N/N=C/c3cccnc3)nnn2-c2nonc2N)c1	-1	-19	0	2
O=C(NCc1ccco1)c1ccc(N2CCCCC2)c([N+](=O)[O-])c1	1	812*	0	0
Cc1ccc(NC(=S)NCc2cccnc2)cc1	10	7	0	43
COc1ccc(CN2CCNC(=O)C2CC(=O)N(C)CC2CCOCC2)cc1OC (centres undefined)	-1	-18	26*	-5
N#CCCn1cc(/C=C2\NC(=S)N(c3ccccc3)C2=O)c(-c2ccc(-c3ccccc3)cc2)n1	1	-19	0	1
CCOc1cc(/C=N/NC(=O)C(N)=O)cc(Br)c1O	3	3	0	91*
SMILES	M18AAP inhibitor	Mot1-301 SUMO	HIF act	ALR H2O2 inh
O=C(Nn1c(COc2ccccc2)nc2ccccc2c1=O)C(Cl)(Cl)Cl	7	-20	2	97*
Cn1cnnc1SCC(=O)c1cccc([N+](=O)[O-])c1	2	.	0	83*
C=C(C)C(=O)Nc1ccc(NC(C)C)cc1	5	189	-16	99*
Cc1oc(-c2ccccc2)cc1C(=O)Nc1cccc(/C=C\C(=O)O)c1	-4	-20	0	96*
C[C@@H]1CN([C@@H](C)CO)C(=O)c2cc(NC(=O)Nc3ccccc3)ccc2O[C@H]1CN(C)C(=O)Nc1cccc2ccccc12	.	-19	.	-7
O=C1OC(c2ccccc2)/C(=C(/O)c2ccccc2)C1=O (centres undefined)	18	129	0	92*
C/C(=N\NC(=O)c1ccc(F)cc1)c1ccc(NC(=O)Cc2ccccc2)cc1	1	8	3	0
COc1ccc(-n2c(SCC(=O)N3CCOCC3)nc3ccccc3c2=O)cc1	-4	17	0	4
CCOCCc1nn2c(=O)cc(CSCC(=O)Nc3ccccc3)nc2s1	-3	13	0	99*
C=CCN1C(=O)CSc2ccc(C(=O)NCc3ccc(F)cc3)cc21	-9	-5	0	-3
CCOc1ccc(S(=O)(=O)Nc2nc3ccccc3nc2Cl)cc1	-8	-1	-1	88*
CCN1C(=O)/C(=C\c2cccc(OC(=O)c3ccco3)c2)SC1=S	1	321*	0	.
CSCC[C@H](NC(=O)[C@@H]1Cc2c([nH]c3ccccc23)C2c3ccccc3C(=O)N21)C(=O)NCC1CCCO1 (some centres undefined)	-1	793*	0	-3
Cc1ncc(CO)c(/C=N/NC(=O)c2ccc(Br)cc2)c1O	12	0	5	26
O=C(CCN1CCCCO1)N1CCCC(Nc2ccc(F)cc2)C1 (centres undefined)	-1	-8	0	95*
O=C1COc2ccc(S(=O)(=O)CCC(=O)N3CCN(c4ccccc4)CC3)cc2N1	-3	-11	0	98*
CCc1ccccc1NC(=O)CN(C)C(=O)CSc1nc2cc(Cl)ccc2s1	0	-7	0	-4
CSc1ccc(/C=N/NC(=O)c2ccc(-n3cnnn3)cc2)cc1	.	12	.	-1
CCn1c(=O)cc(SCC(=O)NCCCN2CCN(c3ccc(F)cc3)CC2)c2ccccc21	5	-5	0	96*
c1ccc(CCSc2ncnc3nc[nH]c23)cc1	0	7	2	-16
CCC(C(=O)Nc1ccncc1)c1ccccc1 (centres undefined)	6	-8	-1	-9
COc1ccc(NC(=S)N2CCN(S(=O)(=O)c3ccc(F)cc3)CC2)cc1	1	0	.	-22
Cc1ccc(S(=O)(=O)Nc2ccc(NC(=O)c3cccnc3)cc2)cc1	3	0	0	3
O=C(NCC(=O)N1CCN(c2ccccc2O)CC1)c1ccc(Br)o1	.	19	0	99*
COc1cc2c(cc1OC)CN(c1ccc([N+](=O)[O-])cc1Cl)CC2	-13	32	0	.
SMILES	M18AAP inhibitor	Mot1-301 SUMO	HIF act	ALR H2O2 inh
N#CC1=C(N)NC(SCC(=O)O)=C(C#N)C12CCCC2	3	-2	0	7
Cc1cc(C)c(C)c(S(=O)(=O)N2CCC(C(=O)NCCCN3CCOCC3)CC2)c1C	.	-25	.	0
CSc1ncccc1C(=O)N1CCCC(Nc2ccc(C)c(C)c2)C1 (centres undefined)	-3	-7	0	99*
O=C(O)c1cccc2c1-c1ccccc1/C2=N\Nc1ccccc1	8	52	0	99*
Cc1cc([N+](=O)[O-])nn1CC(=O)NCc1ccco1	1	5	0	0
COc1cc(C(=O)OCC(=O)Nc2cccc(S(=O)(=O)N3CCCC3)c2)ccc1OCC(C)C	.	-4	0	1
O=c1ccc(-c2ccc(S(=O)(=O)Nc3ccccc3Cl)o2)n[nH]1	-14	6	0	-4
Fc1ccc(NCc2cccnc2)cc1	-12	-9	-1	.
